High-throughput results (PubChem)
ALOX12 inh – ALOX12 (human) lipoxygenase inhibition | P18054 | purified 12hLO, xylenol orange hydroperoxide absorbance | 1.1% of 580,000 active | Potency, µM (doses to about 108 µM), without a hit: at the highest dose activity change, negative = inhibition, hits mostly inhibitors; also: potency is read from the fitted curve at half-maximal effect; % is scaled to controls: 0 for no effect and ±100 for the full control effect
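Purified human 12hLO at 150 nM in 25 mM Hepes, 0.01% Triton X-100, pH 7.0, preincubated 15 min at room temperature with compound. Reaction started with 40 uM arachidonic acid, 30 min at room temperature. Hydroperoxide measured by Fe-xylenol orange, 573/405 nm absorbance ratio.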
ERG-DNA inh – inhibitors of human ERG Ets domain-DNA interaction | P11308 | fluorescence polarization, His-ERG Ets domain / labelled DNA | Potency, µM (series often up to 76.9 µM), for inactives: top-dose FP activity, negative = inhibition, hits mostly inhibitors | 0.028% of 370,000 active | AID 624246; active = well fitted inhibition curve with a large enough effect in the polarisation, with a control signal flat; inconclusive = small, poorly fitted or top-dose-only effect, or effect the other way, or a change in a side signal; inactive = no such curve, though single readings can be large or run the other way; the % refers to the polarisation;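 also: polarization taken with two DNA probes labelled with fluorescein and Texas red; potency is read from the fitted curve at half-maximal effect; % of control where 0% means no effect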
Target sequence (P11308 whole entry, looked up, the tested form may be a part): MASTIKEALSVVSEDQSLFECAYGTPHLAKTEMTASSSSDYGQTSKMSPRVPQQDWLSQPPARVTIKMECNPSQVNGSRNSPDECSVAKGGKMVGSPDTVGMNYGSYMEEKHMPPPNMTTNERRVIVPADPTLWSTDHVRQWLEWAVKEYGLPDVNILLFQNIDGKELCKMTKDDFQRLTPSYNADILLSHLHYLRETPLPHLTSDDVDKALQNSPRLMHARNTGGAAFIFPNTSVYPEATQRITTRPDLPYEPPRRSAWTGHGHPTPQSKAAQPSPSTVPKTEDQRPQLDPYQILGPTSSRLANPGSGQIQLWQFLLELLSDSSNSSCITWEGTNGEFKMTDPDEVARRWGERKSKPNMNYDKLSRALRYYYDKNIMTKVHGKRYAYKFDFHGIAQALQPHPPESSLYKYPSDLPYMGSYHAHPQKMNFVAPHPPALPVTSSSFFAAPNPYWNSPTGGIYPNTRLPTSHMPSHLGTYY
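His-tagged ERG Ets domain (1 uM in the protein solution; 300mM KCl, 50mM Tris-HCl, 1mM EDTA, 1mM DTT, pH 7.5) received compound, then a probe mix of 5 nM fluorescein-DNA and 100nM Texas-615-DNA. Fluorescence polarization was read for both dyes.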
A549 viability – kills or reduces viability of A549 cells in Nrf2 counter-screen; A549 ARE-Fluc cells, CellTiter-Fluor viability, 18-24 h; Potency, µM (series often up to 46 µM), for inactives: top-dose activity change, negative = cytotoxicity, most hits filed as inhibitors; 0.16% of 390,000 active; AID 504648; also: potency is read from the fitted curve at half-maximal effect; % is scaled to controls: 0 for no effect and ±100 for the full control effect
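A549 ARE-Fluc cells in 5% FBS OPTI-MEM, 5000 cells/well, rested 2 h then exposed to compounds in concentration-response for 18-24 h at 37 °C. Viability by CellTiter-Fluor fluorescence (Ex 405/Em 525) after 30 min; luciferase luminescence (BugLite, 15 min, RT) read afterwards.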
Nrf2 block – Nrf2 pathway inhibition; Potency, µM (doses to about 46 µM), for inactives: top-dose activity change, negative = inhibition, hits mostly inhibitors; 2.1% of 360,000 active; AID 504444; A549 ARE-Fluc reporter, luciferase luminescence, 18-24 h; also: potency is read from the fitted curve at half-maximal effect; % is scaled to controls: 0 for no effect and ±100 for the full control effect; nearly all actives have a fitted effect of over 60% in size
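Nrf2 function is reported as luminescence of an ARE-controlled luciferase in A549 cells. Compounds were tested at several concentrations, and a CellTiter-Fluor read on the same wells flagged cytotoxicity.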
Nrf2 ARE act – activators of Nrf2 (ARE) signaling; AREc32 ARE-luciferase reporter (MCF7-derived line), luminescence, 24 h; Potency, µM (titrated, usually from 46.1 µM), for inactives: at the highest dose activation, most hits filed as activators; 0.31% of 410,000 active; AID 624171; also: potency is read from the fitted curve at half-maximal effect; % of control where 0% means no effect; nearly all actives have a fitted effect of over 65% in size
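Quantitative high-throughput format: AREc32 reporter cells, 1000 per well, received compound by pin transfer and were incubated 24 hr at 37 deg C, 5% CO2, before Steady-Glo luminescence detection.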
LDHA inh – blocks human lactate dehydrogenase A; P00338; purified LDHA, NADH/diaphorase-resazurin fluorescence; stronger effect = lower value; activity change, % (values are at about 110 or 230 µM); 0.15% of 480,000 active; AID 1347041; in the data active = activity change below about -30%; inconclusive = mostly about -25% to -30%;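 also: plate controls were DMSO wells for no effect and wells without enzyme for full effect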
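Remaining NADH was detected by diaphorase (0.133 mg/mL) converting 37 µM resazurin to fluorescent resorufin, read at 0 and 20 minutes. The preceding 5-minute room-temperature reaction used 2 nM LDHA, 0.2 mM sodium pyruvate and 0.06 mM NADH at pH 7.4.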
* = called active by the depositor; i = inactive; u = inconclusive; x = not tested or not shown; ! = repeats disagree; [ ] = dose if it differs, or a comment. Compounds with a hit are over-represented: about 2.7% of the library has one in this group of screens. Unless noted, calls follow the shape of the dose curve; as a rule, active = well fitted curve in the direction sought with a large enough effect; inconclusive = small, poorly fitted or top-dose-only effect, or another doubt; inactive = no such curve, though single readings can be large; an effect the other way counts as inactive or inconclusive.

SMILES	ALOX12 inh	ERG-DNA inh	A549 viability	Nrf2 block	Nrf2 ARE act	LDHA inh
C[N+](CCOCc1ccccc1)(CCOCc1ccccc1)CCOCc1ccccc1	18µM*	x	x	x	x	1
CNC(=O)c1cccc(NC(=O)c2cc(-c3ccccc3)nc3c2cnn3C(C)C)c1	u	13%	-20%	21µM*	0%	-2
CC(C)(C)Nc1nc(N2CCCC2)nc(N2CCCC2)n1	-5%	-6%	15µM*	u	0%	-5
CCn1c(COc2ccc(Cl)cc2)n[nH]c1=S	16µM*	x	x	x	x	1
c1ccc(-c2cn(-c3ccccc3)c3[n+]2CCCS3)cc1	10%	-6%	-10%	9.2µM*	0%	-1
CCN(C(=O)Cn1nc(-c2ccc(Br)cc2)ccc1=O)c1cccc(C)c1	u	x	x	x	x	2
O=C(CSc1nnnn1-c1ccc(F)cc1)c1ccc(O)c(O)c1	14µM*	1%	-15%	u	6%	10
COC(=O)c1ccc(/C=C(/Cl)c2ncc(-c3ccc(Cl)cc3)o2)cc1	u	x	x	x	x	1
O=C(c1cc(-c2ccco2)on1)N1CCc2ccccc2C1	18µM*	-2%	3%	u	14µM*	-8
Fc1ccc(/C=N/Nc2ccc3ccccc3c2)c(F)c1	2.5µM*	x	x	x	x	24
CC(C)c1ccc(CN(C(=O)Cc2c[nH]c3ccccc23)C2CC2)cc1	u	x	x	x	x	5
O=[N+]([O-])c1cc(/C=N/N2CCOCC2)cs1	-6%	32µM*	-12%	0%	4%	-8
CCNc1oc(-c2ccc(COc3cc(C)ccc3C)o2)nc1C#N	u	x	x	x	x	-3
Cc1cccc(NC(=O)N2CCC3(C2)C(=O)N(C)c2ccccc23)c1 (stereo not drawn)	42%	x	x	x	x	x
O=C(Nc1nccs1)c1cc(-c2ccc(F)cc2)nc2ccccc12	u	x	x	x	x	11
CCCc1nc([N+](=O)[O-])c(S(=O)(=O)c2ccccc2)n1CC(C)C	-4%	-6%	-12%	1%	5.6µM*	-3
CC(=O)N[C@H]1C[C@@H](c2nc(-c3ccc4c(c3)OCO4)no2)N(C)C1	-1%[176 µM]	x	x	x	x	x
Cc1ccccc1C(=O)NNC(=S)NC(=O)COc1ccccc1	3.5µM*	x	-12%	0%	0%	-15
CC1CCN(S(=O)(=O)c2ccc(NC(=O)C3CCN(C(=O)c4ccco4)CC3)cc2)CC1	-22%	8%	2%	13µM*	4%	3
CC(NC(=O)Cn1c(NCCO)nc2ccccc21)C1CC2CCC1C2 (stereo not drawn)	-25%	2%	1%	-20%	0%	-3
O=C(O)CCc1ccc(S(=O)(=O)Nc2ccc(OCc3ccccc3)cc2)cc1	0%	2%	-10%	-10%	0%	5
O=C(OCc1c(-c2ccccc2)ncc2ccccc12)c1cccs1	-12%	16%	u	16µM*	u	-3
Cc1cccc(C2CC3(CC(C)(C)NC(=S)N3)Oc3cc(O)ccc32)c1 (stereo not drawn)	40µM*	-5%	18%	32%	2%	0
O=C(Cn1c(=O)n(Cc2nc(-c3ccccc3)no2)c(=O)c2ccccc21)Nc1cccc(C(F)(F)F)c1	-5%	2%	-16%	16µM*	-1%	-1
COc1ccc(CN(Cc2ccc(OC)cc2)[C@@H]2CO[C@H](CNC(=O)CC(C)(C)C)[C@H]2O)cc1	7%	x	x	x	x	x
SMILES	ALOX12 inh	ERG-DNA inh	A549 viability	Nrf2 block	Nrf2 ARE act	LDHA inh
O=C(Nc1cc(C(F)(F)F)ccc1F)c1cccc(COc2ccc(Cl)cc2)c1	9%	x	x	x	x	8
Cc1nc(-c2cccc(NC(=O)c3ccc(-n4nccc4C)cc3)c2)cs1	26%	1%	-10%	16µM*	-1%	1
O=C(CSc1ncc(-c2ccc(Br)cc2)o1)N1CCCCCC1	-38%	x	x	x	x	-3
COc1ccc(NC(=O)C2CCC2)cc1S(=O)(=O)Nc1cc(C)ccc1Br	-29%	4%	u	21µM*	0%	-2
O=C(Cn1c(=O)c(S(=O)(=O)c2ccccc2)cc2ccccc21)N1CCCC1	u	x	x	x	x	9
Cc1cccc(N2CCN(CC(=O)Nc3nccs3)CC2)c1C	u	-9%	-23%	16µM*	0%	-3
Cc1cc(Br)cn2c(Cc3ccsc3)c(C(C)(C)C)nc12	35µM*	x	x	x	15%	11
O=C(Nc1ccc(F)cc1)c1cc(S(=O)(=O)N2CCCCC2)ccc1F	-6%	1%	0%	-3%	0%	-9
COC(=O)c1ccc2nc(-c3ccc(C)cc3)c(Cc3ccc(C)cc3)n2c1	-95%	x	x	x	11%	7
COc1cccc(NC(=O)C2CCN(S(=O)(=O)c3ccc(N4CCCC4=O)cc3)CC2)c1	3%	x	x	x	3%	-8
CN(Cc1ccccc1)C(=O)C1CCN(Cc2cc3ccccc3n2Cc2ccccc2)CC1	45µM*	-1%	-19%	x	6%	2
COc1ccc(OCC(O)Cn2c(NCCc3ccccc3)nc3c2c(=O)n(C)c(=O)n3C)cc1 (stereo not drawn)	u	x	x	x	x	0
COc1ccc(C(C)=O)cc1CSc1nc(NCc2ccccc2)c2ccccc2n1	-18%	5%	23µM*	x	4%	4
Cc1cc(NC(=O)CS(=O)(=O)c2cn(Cc3ccc(F)cc3)c3ccccc23)no1	-5%[57.4 µM]	7%	-9%	21µM*	5%	-11
CC(C)C(N)c1ccc2c(c1)OCCCO2 (stereo not drawn)	12%	x	x	x	x	11
CC(=O)OCC(=O)[C@@]1(O)CCC2C3CCC4=CC(=O)CC[C@]4(C)C3[C@@H](O)C[C@@]21C (stereo partly drawn)	-12%[22.9 µM]	x	x	x	x	x
CCN1CCN(c2oc(-c3cccs3)nc2C#N)CC1	-19%	x	x	x	x	-31*
C=CCn1c(SCC(N)=O)nc2c1c(=O)[nH]c(=O)n2C	-6%	x	x	x	x	9
N#C/C(=C(/O)c1ccco1)c1nc2ccccc2[nH]1	13%	1%	10%	u	6.3µM*	1
COc1ccccc1NS(=O)(=O)c1cc(NC(=O)c2cccnc2)ccc1N1CCCCC1	-7%	-2%	-14%	21µM*	3%	-7
CC(C)c1cc(=O)oc2cc(OCC(=O)NC3(C#N)CCCCC3)ccc12	-13%	x	x	x	x	9
Cn1c(=O)c2c(nc(NCCc3ccccc3)n2CC(=O)O)n(C)c1=O	u	x	x	x	x	3
O=C(CCS(=O)(=O)c1cc2c3c(c1)CCN3C(=O)CC2)Nc1cccc(Br)c1	45µM*	1%	-15%	10%	-1%	-2
